Among the data in PubChem BioAssay (Tox21) are Potency and outcome values, retold here.

Values joined by “and” are separate entries in the source; they are usually repeats but may differ in a detail not shown here. Equal values may be shown once. Results filed as inconclusive are left out. Active and inactive are the calls of the source. Unless noted, calls come from the whole dose curve; as a rule, active = well fitted curve in the direction sought with a large enough effect in the repeat runs; inconclusive = weak or mixed curves; inactive = no such curve, though single readings can be large; an effect the other way counts as inactive or inconclusive.

Assay [1] in a line: qHTS assay to identify aromatase inhibitors - cell viability counter screen (AID 743084).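 Note: cells stimulated with testosterone during compound exposure; nearly all actives have a fitted effect of over 55% in size.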 Note: potency is the fitted concentration of half-maximal effect. On the technique in general: Quantitative high-throughput screening tests each substance at several concentrations.
Assay [2] concerns the target Aryl hydrocarbon receptor (Homo sapiens) (UniProt P35869). In words: qHTS assay to identify small molecule that activate the aryl hydrocarbon receptor (AhR) signaling pathway (AID 743085).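 Note: HG2L7.5c1 human HepG2 liver cells with stably integrated DRE-driven firefly reporter; series mostly up to about 70 µM; nearly all actives have a fitted effect of over 15% in size.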 In short, it runs like this: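 Cell line HG2L7.5c1 (human hepatoma, 20× DRE-luc). Plated, 5 h 37C, compound/DMSO added, 24 h 37C. CellTiter-Fluor 30 min 37C → fluorescence; then ONE-Glo 30 min RT → luminescence.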

Assay [3] in a line: qHTS assay to identify small molecule that activate the aryl hydrocarbon receptor (AhR) signaling pathway - cell viability counter screen (AID 743086). Note: nearly all actives have a fitted effect of over 45% in size. Note: potency is the fitted concentration of half-maximal effect. In short, it runs like this:
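HepG2-AhR-luc (HG2L7.5c1) cells, 4000/well, were preincubated 5 h at 37C, exposed to compound in qHTS format for 24 hr at 37C, then given CellTiter-Fluor for 30 min; viability was read as fluorescence in the reporter wells.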

The target in assay [4] is Peroxisome proliferator-activated receptor gamma (Homo sapiens) (UniProt P37231). The assay is described as follows: qHTS assay to identify small molecule agonists of the peroxisome proliferator-activated receptor gamma (PPARg) signaling pathway (AID 743094; active = well fitted activation curve with a large enough effect in the signal ratio in the repeat runs, not every such curve was filed as active; the % refers to the signal ratio). In short, it runs like this: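 Agonism was assessed in a beta-lactamase reporter system, HEK293H cells with a stably integrated UAS-bla construct under PPARg control; the 17 h treatment at 37C preceded a 1 h room-temperature FRET substrate read.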

Assay [5] has the same target. In words: qHTS assay to identify small molecule antagonists of the peroxisome proliferator-activated receptor gamma (PPARg) signaling pathway (AID 743191; calls by dose curve; note: series mostly up to about 63 µM; nearly all actives have a fitted effect of over 30% in size). In short, it runs like this:
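GeneBLAzer PPARg UAS-bla HEK293H cells carrying a UAS-driven beta-lactamase reporter were plated at 3000 cells/well, preincubated 5 h at 37C, then given compound for 17 h at 37C; LiveBLAzer B/G FRET substrate was read after 1 h at room temperature.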

Assay [6] in a line: qHTS assay to identify small molecule antagonists of the peroxisome proliferator-activated receptor gamma (PPARg) signaling pathway - cell viability counter screen (AID 743194). Note: nearly all actives have a fitted effect of over 55% in size. In short, it runs like this:
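PPARg-UAS-bla HEK293H cells were plated, rested 5 h at 37 C, then treated with compounds plus rosiglitazone (50 nM final) for 17 h at 37 C; viability was then read by CellTiter-Glo luminescence after 30 min at room temperature.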

Assay [7] can be described thus: qHTS assay for small molecule agonists of the antioxidant response element (ARE) signaling pathway (AID 743202; active = well fitted activation curve with a large enough effect in the signal ratio in the repeat runs, not every such curve was filed as active; the % refers to the signal ratio). In short, it runs like this:
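Following a 16 h, 37 C exposure of reporter HepG2 cells (ARE-driven beta-lactamase, 2,000 cells/well) to compounds, FRET substrate was applied for 2 h at room temperature and fluorescence intensity recorded.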

Assay [8] is described as follows: qHTS assay for small molecule agonists of the antioxidant response element (ARE) signaling pathway - cell viability counter screen (AID 743203; calls by dose curve; note: nearly all actives have a fitted effect of over 55% in size). In short, it runs like this:
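ATP content via CellTiter-Glo luminescence served as the viability measure. Cells: ARE-bla HepG2, 2,000 per well. Exposure: 16 hrs, 37C/5% CO2.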

Assay [9] in a line: qHTS assay for small molecule activators of the heat shock response signaling pathway (AID 743210; active = well fitted activation curve with a large enough effect in the signal ratio in the repeat runs, with a control signal flat, not every such curve was filed as active; the % refers to the signal ratio; note: series mostly up to about 63 µM). The procedure, abridged: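 Heat shock element–beta-lactamase HeLa reporter cells; qHTS with compounds for 5 h at 37 C; detection by FRET substrate fluorescence after 2.5 h at RT.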
Assay [10] can be described thus: qHTS assay to identify small molecule agonists of the peroxisome proliferator-activated receptor delta (PPARd) signaling pathway - cell viability counter screen (AID 743211). Note: nearly all actives have a fitted effect of over 55% in size. The procedure, abridged:
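HEK293H PPARd-bla, 3000 cells/well; 5 h preincubation 37C/5% CO2; cpd in DMSO, 17 h 37C; B/G FRET substrate 2 h RT; CellTiter-Glo 30 min RT, luminescence.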

For assay [11], the target named is Peroxisome proliferator-activated receptor delta (Homo sapiens) (UniProt Q03181). The assay is described as follows: qHTS assay to identify small molecule agonists of the peroxisome proliferator-activated receptor delta (PPARd) signaling pathway (AID 743212; calls by dose curve). In short, it runs like this: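 Beta-lactamase reporter read by fluorescence (LiveBLAzer B/G FRET, 2 h, room temperature). Test agents, in DMSO, incubated at 37 C with PPARd-bla HEK293H cells.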

For assay [12] the target is unchanged. In words: qHTS assay to identify small molecule antagonists of the peroxisome proliferator-activated receptor delta (PPARd) signaling pathway (AID 743215; active = well fitted inhibition curve with a large enough effect in the signal ratio in the repeat runs, not every such curve was filed as active; the % refers to the signal ratio;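 note: cells stimulated with agonist L165041 at 300 nM final during compound exposure; series mostly up to about 62 µM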). In short, it runs like this:
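Here, a reporter line (HEK293H, beta-lactamase under a UAS) measures PPARd signaling. Compounds are tested against agonist L165041 at 300 nM final concentration over 17 h at 37 C, with fluorescence read after substrate.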

The target of assay [13] is Bile acid receptor (Homo sapiens) (UniProt Q96RI1). In words: qHTS assay to identify small molecule antagonists of the farnesoid-X-receptor (FXR) signaling pathway (AID 743217; active = well fitted inhibition curve with a large enough effect in the signal ratio in the repeat runs, not every such curve was filed as active; the % refers to the signal ratio). In short, it runs like this: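 Test compounds are pin-transferred onto FXR-bla HEK 293T cells, then chenodeoxycholic acid is added at 50 uM final. After 16 h at 37 °C, LiveBLAzer B/G substrate is applied for 2 h at room temperature and fluorescence read.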

Assay [14] can be described thus: qHTS assay to identify small molecule agonists of the farnesoid-X-receptor (FXR) signaling pathway - cell viability counter screen (AID 743218). Note: nearly all actives have a fitted effect of over 45% in size. In short, it runs like this:
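Quantitative HTS counter screen measuring ATP-based viability via CellTiter-Glo luminescence in HEK 293T cells carrying a UAS-driven beta-lactamase reporter, after 16 h compound exposure at 37 C.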

Assay [15] addresses Bile acid receptor (Homo sapiens) (UniProt Q96RI1). In words: qHTS assay to identify small molecule agonists of the farnesoid-X-receptor (FXR) signaling pathway (AID 743220; active = well fitted activation curve with a large enough effect in the signal ratio in the repeat runs, not every such curve was filed as active; the % refers to the signal ratio). In short, it runs like this:
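FXR-UAS-bla HEK 293T cells carrying a UAS-driven beta-lactamase reporter were plated for 5 h at 37C/5% CO2, then exposed to DMSO-dissolved Tox21 10K compounds for 16 h at 37C. A LiveBLAzer B/G FRET substrate was loaded for 2 h at room temperature before fluorescence reading.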

A short description of assay [16]: qHTS assay to identify small molecule antagonists of the farnesoid-X-receptor (FXR) signaling pathway - cell viability counter screen (AID 743221; active = well fitted cell-killing curve with a large enough effect in the repeat runs, not every such curve was filed as active; note: nearly all actives have a fitted effect of over 50% in size). In short, it runs like this: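 Luminescence from CellTiter-Glo measures cytotoxicity in GeneBLAzer FXR-UAS-bla HEK 293T cells. Cells were exposed to compounds with 50 uM chenodeoxycholic acid (final) for 16 h at 37 C, in wells also used for the reporter readout.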

Assay [17] can be described thus: qHTS assay for small molecule activators of the heat shock response signaling pathway - cell viability counter screen (AID 743209). Note: nearly all actives have a fitted effect of over 50% in size. The procedure, abridged:
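Compounds dissolved in DMSO were added to overnight-plated HSE-bla HeLa cells and left 5 h at 37 C. Cell viability was quantified by luminescence using CellTiter-Glo.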

Assay [18] concerns the target Vitamin D3 receptor (Homo sapiens) (UniProt P11473). The assay is described as follows: qHTS assay to identify small molecule antagonists of the vitamin D receptor (VDR) signaling pathway (AID 743223; active = well fitted inhibition curve with a large enough effect in the signal ratio in the repeat runs, not every such curve was filed as active; the % refers to the signal ratio). The procedure, abridged:
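Antagonist mode uses 1alpha,25-dihydroxyvitamin D3 at 3 nM final as stimulus. VDR-bla cells receive compounds in DMSO, incubate 16 h at 37C, then a beta-lactamase FRET substrate for 2 h at room temperature before fluorescence measurement.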

Assay [19] can be described thus: qHTS assay to identify small molecule antagonists of the peroxisome proliferator-activated receptor delta (PPARd) signaling pathway - cell viability counter screen (AID 743213). Note: nearly all actives have a fitted effect of over 50% in size. In short, it runs like this: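 CellTiter-Glo was added to PPARd-bla HEK293H wells following 17 h compound treatment in the presence of 300 nM L165041. Luminescence was recorded after 30 min at room temperature.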

Assay [20] has as its target Vitamin D3 receptor (Homo sapiens) (UniProt P11473). The assay is described as follows: qHTS assay to identify small molecule agonists of the vitamin D receptor (VDR) signaling pathway (AID 743222; calls by dose curve). The procedure, abridged: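 Tox21 cell reporter format: VDR-bla line, 16 h compound exposure in 5% CO2 at 37C, then fluorescence intensity after 2 h with LiveBLAzer B/G FRET substrate.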

Chain of Vitamin D3 receptor (Homo sapiens) (P11473 whole entry, looked up): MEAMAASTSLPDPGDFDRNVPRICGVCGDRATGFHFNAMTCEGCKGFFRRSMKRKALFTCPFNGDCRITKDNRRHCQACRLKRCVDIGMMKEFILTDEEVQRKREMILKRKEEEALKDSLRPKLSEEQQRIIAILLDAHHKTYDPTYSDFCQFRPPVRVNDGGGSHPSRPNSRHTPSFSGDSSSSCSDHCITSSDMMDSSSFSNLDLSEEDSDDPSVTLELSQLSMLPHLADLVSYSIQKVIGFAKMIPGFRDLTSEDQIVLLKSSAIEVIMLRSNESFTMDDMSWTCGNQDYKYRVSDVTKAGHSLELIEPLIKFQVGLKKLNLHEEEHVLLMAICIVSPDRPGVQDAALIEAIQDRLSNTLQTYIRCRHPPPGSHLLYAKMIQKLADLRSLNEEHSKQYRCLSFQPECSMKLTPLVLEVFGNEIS
Chain of Peroxisome proliferator-activated receptor gamma (Homo sapiens) (P37231 whole entry, looked up): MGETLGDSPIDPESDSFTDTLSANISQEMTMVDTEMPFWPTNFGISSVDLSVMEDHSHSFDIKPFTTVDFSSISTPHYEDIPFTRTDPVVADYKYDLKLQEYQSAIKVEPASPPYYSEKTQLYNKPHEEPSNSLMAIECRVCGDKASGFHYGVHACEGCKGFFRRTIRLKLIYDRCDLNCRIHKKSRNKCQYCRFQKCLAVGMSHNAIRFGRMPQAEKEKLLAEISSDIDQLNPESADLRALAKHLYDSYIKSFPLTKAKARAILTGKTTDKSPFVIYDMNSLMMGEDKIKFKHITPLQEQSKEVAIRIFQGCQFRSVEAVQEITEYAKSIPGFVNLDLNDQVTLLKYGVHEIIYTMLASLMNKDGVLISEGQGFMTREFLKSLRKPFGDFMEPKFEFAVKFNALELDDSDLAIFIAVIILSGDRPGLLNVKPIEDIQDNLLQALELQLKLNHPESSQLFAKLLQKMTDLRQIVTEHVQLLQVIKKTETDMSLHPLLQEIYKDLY
Chain of Bile acid receptor (Homo sapiens) (Q96RI1 whole entry, looked up): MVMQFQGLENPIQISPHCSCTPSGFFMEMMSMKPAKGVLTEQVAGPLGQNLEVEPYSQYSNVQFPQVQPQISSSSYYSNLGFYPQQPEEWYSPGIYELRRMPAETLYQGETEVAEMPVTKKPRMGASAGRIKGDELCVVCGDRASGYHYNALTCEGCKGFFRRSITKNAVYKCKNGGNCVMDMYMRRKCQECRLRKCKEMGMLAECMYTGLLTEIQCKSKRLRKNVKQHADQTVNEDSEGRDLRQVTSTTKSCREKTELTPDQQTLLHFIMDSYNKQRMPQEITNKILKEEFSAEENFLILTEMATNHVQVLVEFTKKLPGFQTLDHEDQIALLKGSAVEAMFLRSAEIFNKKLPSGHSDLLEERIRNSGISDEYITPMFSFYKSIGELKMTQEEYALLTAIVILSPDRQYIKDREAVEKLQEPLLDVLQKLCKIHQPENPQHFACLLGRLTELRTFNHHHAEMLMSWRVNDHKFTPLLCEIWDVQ
Chain of Aryl hydrocarbon receptor (Homo sapiens) (P35869 whole entry, looked up): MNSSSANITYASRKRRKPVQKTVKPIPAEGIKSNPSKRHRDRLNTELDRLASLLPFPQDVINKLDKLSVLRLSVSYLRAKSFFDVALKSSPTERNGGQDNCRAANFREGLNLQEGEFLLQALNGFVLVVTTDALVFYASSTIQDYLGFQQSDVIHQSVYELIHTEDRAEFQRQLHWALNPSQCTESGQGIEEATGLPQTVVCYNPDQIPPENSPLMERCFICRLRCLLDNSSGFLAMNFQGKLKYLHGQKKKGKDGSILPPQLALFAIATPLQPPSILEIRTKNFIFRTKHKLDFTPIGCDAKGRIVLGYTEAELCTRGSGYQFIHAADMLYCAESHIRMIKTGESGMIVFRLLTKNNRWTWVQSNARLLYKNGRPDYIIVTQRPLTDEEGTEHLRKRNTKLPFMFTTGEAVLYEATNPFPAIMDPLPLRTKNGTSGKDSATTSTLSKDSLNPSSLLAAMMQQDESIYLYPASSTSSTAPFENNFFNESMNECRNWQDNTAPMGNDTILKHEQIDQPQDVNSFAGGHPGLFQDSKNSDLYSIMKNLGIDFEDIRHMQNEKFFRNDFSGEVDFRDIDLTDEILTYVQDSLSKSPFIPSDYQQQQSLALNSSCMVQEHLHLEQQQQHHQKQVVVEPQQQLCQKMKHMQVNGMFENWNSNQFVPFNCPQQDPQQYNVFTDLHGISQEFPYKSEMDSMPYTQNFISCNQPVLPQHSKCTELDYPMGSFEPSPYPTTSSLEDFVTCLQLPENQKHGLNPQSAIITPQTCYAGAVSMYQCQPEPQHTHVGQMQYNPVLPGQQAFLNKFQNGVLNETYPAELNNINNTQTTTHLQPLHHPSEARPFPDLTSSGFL
Chain of Peroxisome proliferator-activated receptor delta (Homo sapiens) (Q03181 whole entry, looked up): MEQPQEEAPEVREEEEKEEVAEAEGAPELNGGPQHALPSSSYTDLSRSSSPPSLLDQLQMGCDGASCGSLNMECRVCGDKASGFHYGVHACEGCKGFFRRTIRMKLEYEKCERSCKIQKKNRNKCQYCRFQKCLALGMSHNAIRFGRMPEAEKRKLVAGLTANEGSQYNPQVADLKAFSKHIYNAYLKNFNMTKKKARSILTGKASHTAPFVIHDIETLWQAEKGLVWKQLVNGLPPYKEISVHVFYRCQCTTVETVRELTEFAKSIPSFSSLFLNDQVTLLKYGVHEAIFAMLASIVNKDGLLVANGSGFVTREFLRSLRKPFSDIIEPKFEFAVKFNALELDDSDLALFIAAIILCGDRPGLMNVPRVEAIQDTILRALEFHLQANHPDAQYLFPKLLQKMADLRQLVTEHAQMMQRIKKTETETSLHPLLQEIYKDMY

Take `Cc1cc(=O)[nH]c(=S)[nH]1`: the Potency entry in assay [1], in assay [2], in assay [3], in assay [7] and in assay [13] was “inactive” each time. Further, the molecule was classed as inactive in assay [4], in [5], in assay [6], in assay [8], in assay [9] and in assay [10]. Further, the molecule was classed as inactive in assay [11], in assay [12], in [14], in assay [15] and in assay [16].
Take `CCC1(c2ccccc2)C(=O)NCNC1=O`: the Potency result in assay [1], in [2], in [3], in [7] and in assay [13] was “inactive” throughout. The result in assay [4], in assay [5], in [6], in assay [8], in assay [17] and in assay [9] was inactive. Further, the call in [10], in assay [14], in assay [15], in assay [16] and in assay [18] was inactive.
`CCCCC1C(=O)N(c2ccccc2)N(c2ccccc2)C1=O`: the Potency result in assay [1], in [2], in assay [3], in assay [7] and in [13] was “inactive” throughout. Also, the result in assay [4], in assay [5], in assay [6], in assay [8], in [17] and in assay [9] was inactive. Further, the result in [10], in assay [19], in assay [14], in assay [15] and in [16] was inactive.
Regarding `CCCCCCCCCCCCCCCC(=O)O`, the Potency result in assay [1], in assay [2], in assay [3] and in [7] was “inactive” in each case. Besides, the molecule was called inactive in [4], in assay [5], in [6], in [8], in assay [17] and in assay [9]. Further, the outcome in [10], in [14], in assay [16] and in assay [20] was inactive.
In the case of `O=C(O)c1[nH]n(-c2ccc(S(=O)(=O)O)cc2)c(=O)c1N=Nc1ccc(S(=O)(=O)O)cc1`, the Potency in assay [1] was 30.7 µM (active) and 57.1 µM (active); in [3] it was 30.7 µM (active) and 22.7 µM (active). For the same molecule, the Potency result in [2], in assay [7] and in assay [13] was “inactive” throughout. Also, the call in assay [4], in assay [5], in assay [6], in assay [8], in [9] and in assay [10] was inactive. The outcome in assay [11], in [12], in assay [14], in [15], in assay [16] and in [18] was inactive.
With `Cc1ccc(O)cc1`, the Potency entry in [1], in [2], in assay [3], in assay [7] and in assay [13] was “inactive” each time. Also, the call in assay [4], in [5], in assay [6], in [8], in [9] and in assay [10] was inactive. In addition, the outcome in [11], in [19], in [12], in [14], in assay [15] and in assay [16] was inactive. In addition, the call in assay [20] was inactive.
Consider `NC(=O)c1cnccn1`, for which the Potency result in assay [1], in assay [2], in assay [3] and in assay [7] was “inactive” throughout. For the same molecule, the result in [4], in assay [5], in assay [6], in [8], in [9] and in assay [10] was inactive. The call in assay [11], in assay [19], in [12], in assay [14], in assay [16] and in [20] was inactive. The result in assay [18] was inactive.
Regarding `OCCc1ccccc1`, the Potency entry in assay [1], in assay [2], in assay [3], in [7] and in assay [13] was “inactive” in each case. The molecule was classed as inactive in assay [4], in [5], in assay [6], in [8], in assay [17] and in [9]. Also, the outcome in [10], in assay [11], in assay [19], in assay [12], in assay [14] and in assay [15] was inactive. For the same molecule, in assay [16], the molecule was called inactive.
